Results: patent US20210230599, “STEM-LOOP COMPOSITIONS AND METHODS FOR INHIBITING INTERLEUKIN-8” (VITRISA THERAPEUTICS, INC., published 2021)

What follows are sequences tested against Interleukin-8 (IL8, CXCL8), C-terminal His-tagged (Homo sapiens, UniProt P10145 SEQ:1-72) (assay: competition; competition TR-FRET; L1 A to U, described as complete loss). Conditions: tags: C-terminal 6xHis (Sino Biological); ssRNA; 2'-F G, 2'-OMe A/C/U, 5' C6NH2, 3' idT.
Experimental: To better understand the sequence requirements and to confirm the stem structures of members of the Aptamer 3 family as determined from sequence covariation analysis from both the primary and secondary (degenerate) selections, a series of variants which included mutations and deletions to the predicted stems were synthesized and screened (Table 24). Activity of each of these variants were tested using a time resolved competition TR-FRET assay in which the labeled parent Aptamer 3 was competed with increasing concentrations of unlabeled variants for binding to IL8 (FIG. 14). Briefly, 2-fold dilutions of thermally equilibrated aptamers were made in TR-FRET Buffer (50 mM MOPS, pH 7.4, 125 mM NaCl, 5 mM KCl, 50 μM CHAPS, 0.1 mg/mL BSA, 1 mM CaCl₂, and 1 mM MgCl₂). 5 μL of aptamer or control solution was added to 5 μl mix of 10 nM C-terminal His-tagged-IL8, 60 nM ALEXA FLUOR® 647-labeled Aptamer, and 5 nM anti-His-Eu (Perkin Elmer) in a black wall low volume 384 well plate (Greiner). […] The plate was read on a Biotek CYTATION™ 5 plate reader. […]
To confirm the importance of this residue, molecules were made and tested in which either loop L1 was deleted entirely (Aptamer 40) or was mutated to 5′-U-3′(Aptamer 41). In both cases, there was a complete loss of activity (>10-fold) as determined by competition TR-FRET assay (Table 25 and FIG. 15).

Row | Sequence | binding signal
1 | GAUGUCGGUAGAUUACGGGUAGAGUGACCGCAUC | > 10 fold worse than Aptamer 3
